Test results taken from PubChem BioAssay (NCATS).
Records with an inconclusive call do not appear. The call rests on the fitted dose curve; in most records, active means well fitted curve in either direction with a large enough effect (not every such curve was filed as active); inconclusive means small, poorly fitted or top-dose-only effect, or another doubt; inactive means flat fitted curve, though single readings scatter.

Each molecule was assayed against Mitogen-activated protein kinase 10 (Mus musculus) (UniProt Q61831) (assay: JNK3 AlphaScreen Assay (AID 530;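 further: kinase came from lysate of stimulated human HepG2 cells; signal reports phosphorylation of biotinylated GST-cJun 1-79 at Ser73 with 10 µM ATP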)). Settings: JNK3 lysate, c-Jun phosphorylation; series mostly up to 57.1 µM; activity change, negative = inhibition: at the top concentration.
In short: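 qHTS format: compounds tested as titrations against IL-1beta/TNF-alpha-activated HepG2 lysate JNK3 with biotin-GST-cJun substrate and 10 uM ATP at room temperature. Loss of anti-phospho-cJun AlphaScreen signal indicates inhibition.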
On the % scale 0 is the no-effect control and ±100 the full control effect.

Activity change, negative = inhibition, inactive:
CS(=O)(=O)Nc1cccc(-c2cc(Nc3ccccc3)ncn2)c1 -4.86%, COc1ccccc1CNc1cc(-c2ccccc2OC)ncn1 -8.04%, CNc1nc(-c2ccc(C(=O)N(C)C)cc2)nc2ccccc12 -4.97%, CN(C)C(=O)c1ccc(-c2nccc(-n3ccnc3)n2)cc1 -6.4%, Cc1cnc(CNc2cc(-c3ccccc3Cl)ncn2)cn1 -0.149%, CN(Cc1ccco1)c1cc(-c2cccc(C#N)c2)ncn1 -6.09%, Cc1ccccc1-c1nc(N(C)C)c2ccccc2n1 6.85%, Cc1noc(C)c1-c1nccc(NCc2ccccc2)n1 1.19%, Cc1cnc(CNc2cc(-c3ccccc3C(F)(F)F)ncn2)cn1 5.91%, CN(C)C(=O)c1ccc(-c2ccc3ncnc(N4CCNCC4)c3c2)cc1 8.76%, COc1cccc(-c2cc(NCc3cccnc3)ncn2)c1 -4.33%, COc1ccc2[nH]cc(CCNc3ccnc(-c4ccc5c(c4)OCO5)n3)c2c1 -14.7%, COc1ccc(CNc2ncncc2-c2ccc(C(=O)N(C)C)cc2)c(OC)c1 10.8%, Cn1c(=O)c(-c2cc(F)cc(F)c2)nc2cncnc21 -14.7%, COc1cccc(-c2cncnc2NCc2cnc(C)cn2)c1 -0.325%, COc1ccccc1-c1nc(NCCN2CCOCC2)c2ccccc2n1 -0.67%, Cc1cnc(CNc2cc(-c3cccnc3)ncn2)cn1 -3.66%, Cc1cnc(CNc2cc(-c3ccccc3C)ncn2)cn1 5.85%
